The text below walks through data of PubChem BioAssay (NCATS).

Inconclusive results are not listed. Active and inactive are the calls of the source. Unless noted, the call rests on the fitted dose curve; in most records, active means well fitted curve in either direction with a large enough effect (not every such curve was filed as active); inconclusive means small, poorly fitted or top-dose-only effect, or another doubt; inactive means flat fitted curve, though single readings scatter. Bounds are passed on as bounds.

Assay [1] has as its target Lysosomal acid glucosylceramidase (Homo sapiens) (UniProt P04062). Kind of assay: Glucocerebrosidase-p2 (AID 348; in the data active means potency below about 10 µM; further: potency means the concentration at half of the fitted maximal effect). As to conditions: purified GBA, blue fluorogenic substrate, 40 min. The procedure, abridged:
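Normal human glucocerebrosidase (0.2 nM) with blue fluorogenic substrate (80 uM final) in citrate/phosphate pH 5.9 with 10mM sodium taurocholate, 0.01% tween-20; 40 min RT, NaOH/glycine stop; fluorescence Ex 365/Em 440; AC50 from a titration from 0.6 nM upwards.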

Assay [2] is described as follows: AP1 Signaling Pathway (AID 357).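 Further: ME-180 reporter cells stimulated with EGF at its EC50 level; on the % scale 0 is the no-effect control and ±100 the full control effect.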 The conditions noted are these: ME-180 AP-1-bla reporter, EGF-induced, beta-lactamase ratio, 5 h; at 7.69 µM (top of the series) unless noted. The procedure, abridged:
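Read-out was the 460nm/530nm emission ratio (excitation 405nm) after CCF4 loading for 2.5 hours at room temperature. Cells carried an AP-1-driven beta-lactamase reporter, were stimulated with EC50 EGF plus compound for 5 hours, and AC50 values came from titrations.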

Assay [3] can be described thus: NFAT Signaling Pathway (AID 444).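 Further: carbachol stimulus at about its EC50 of 1 µM final; on the % scale 0 is the no-effect control and ±100 the full control effect.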 As to conditions: Jurkat NFAT-bla M1, carbachol, beta-lactamase ratio, 5 h; at 7.69 µM (top of the series) unless noted. The procedure, abridged: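 Jurkat cells carrying an NFAT-driven β-lactamase reporter and co-transfected muscarinic M1 receptor were treated with compound plus carbachol (1 uM final, an EC50 level) for 5 h at 37 °C. CCF4 loading followed for 1 h at RT; 460/530 nm ratio gave %activity.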

A short description of assay [4]: Stat Signaling Pathway (AID 446).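 Further: ME-180 cervical cancer cells given 40 pM IL-6 alongside compound; SIE-controlled beta-lactamase reporter measured as 460/530 nm FRET emission ratio; on the % scale 0 is the no-effect control and ±100 the full control effect.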 The conditions noted are these: ME-180 SIE beta-lactamase reporter, IL-6 stimulated, 5 h; at 7.69 µM (top of the series) unless noted. The procedure, abridged: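 FRET read-out (405 nm excitation, 460/530 nm emission) of a beta-lactamase reporter under a STAT-inducible element in ME-180 cervical carcinoma cells. Cells with compound receive 40 pM IL-6 for 5 h. Values are normalised to AC90 stimulation and AC90 JAK-inhibitor controls.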

Assay [5] concerns the target Glucocorticoid receptor (Homo sapiens) (UniProt P04150). Put plainly: GR-GFP Redistribution (AID 450;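 active means compounds whose dose series gives a full or clear partial fitted curve of increased nuclear translocation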; further: potency means the concentration at half of the fitted maximal effect). As to conditions: U2OS GR-GFP nuclear translocation, laser cytometry, 2 h.
For assay [6] the target is unchanged. Kind of assay: GR-EFC Redistribution (AID 451; calls by dose curve; further: potency means the concentration at half of the fitted maximal effect). The conditions noted are these: CHO-K1 GR-EFC translocation, beta-gal luminescence, 2 h. The procedure, abridged: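 CHO-K1 cells stably expressing nuclear-localized β-gal enzyme acceptor and GR fused C-terminally to the enzyme donor fragment; ligand-driven nuclear translocation restores β-gal by complementation. Compounds titrated up to 46 uM final, 2 h at 37 °C; luminescence read.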

Assay [7] concerns the target Mitogen-activated protein kinase 10 (Mus musculus) (UniProt Q61831). Kind of assay: JNK3 AlphaScreen Assay (AID 530).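 Further: kinase came from lysate of stimulated human HepG2 cells; on the % scale 0 is the no-effect control and ±100 the full control effect.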 As to conditions: JNK3 lysate, c-Jun phosphorylation; series mostly up to 57.1 µM. The procedure, abridged: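 Phosphorylation of biotinylated GST-cJun(1-79) at Ser73 is measured by AlphaScreen proximity luminescence. Enzyme is JNK3 in HepG2 lysates activated with interleukin-1beta and tumor necrosis factor alpha; ATP is 10 uM final.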

Assay [8] can be described thus: Confirmation and Secondary Assay for Modulators of Hemoglobin Beta Chain Splicing at IVS2 654 locus (AID 910; active means well fitted curve in the direction sought with a large enough effect; an effect the other way counts as inactive or inconclusive;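 further: per-well total GFP intensity by laser scanning cytometry after 2-day treatment; % of control where 0% means no effect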). As to conditions: HeLa EGFP-654 splicing reporter, GFP fluorescence, 48 h; series mostly up to 38.3 µM. The procedure, abridged:
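HeLa cells stably carrying EGFP interrupted by mutant beta-globin IVS2-654 intron (CMV-driven) were treated with compound for 2 days at 37C; corrected splicing was scored as total peak GFP intensity per well (488 nm excitation, 500-520 nm emission).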

The nature of assay [9]: Confirmation and Secondary Assay for Modulators of Hemoglobin Beta Chain Splicing at IVS2 705 locus (AID 930; active means well fitted curve in the direction sought with a large enough effect; an effect the other way counts as inactive or inconclusive; further: % of control where 0% means no effect). The conditions noted are these: HeLa EGFP-705 splicing reporter, GFP fluorescence, 48 h; series mostly up to 38.3 µM. The procedure, abridged: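 Fluorescence gain (488 nm laser, 500-520 nm PMT) reflects restored correct splicing of a mutant IVS2-705 intron inside EGFP in stably transfected HeLa cells after 2-day compound treatment.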

A short description of assay [10]: qHTS Assay for Lipid Storage Modulators (AID 1519; calls by dose curve). As to conditions: Drosophila S3 cells, BODIPY lipid droplet/cell ratio, laser cytometry, cells loaded with oleic acid; for activity change, negative = inhibition: at 57.5 µM (top of the series). The procedure, abridged: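 Cells seeded at 5,000 per well were treated with compounds over a concentration series and loaded with oleic acid (400 uM, as added). Lipid droplet fluorescence (488 nm excitation, 500-530 nm channel) was read by laser-scanning cytometry and normalized to 20 uM Triacsin C.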

Assay [11] concerns the target Cytochrome P450 1A2 (Homo sapiens) (UniProt P05177). Put plainly: p450-cyp1a2 (AID 410; calls by dose curve; further: potency means the concentration at half of the fitted maximal effect). The conditions noted are these: recombinant CYP1A2, luciferin-ME demethylation, luminescence; series mostly up to 57 µM. The procedure, abridged:
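Luminescent demethylation readout: Luciferin-ME (100uM, equal to Km) turned over by 20nM CYP1A2 for 60 min at room temperature after NADPH regeneration addition, following 10 min compound preincubation. Normalization used 57 uM furafylline as full inhibition.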

The target of assay [12] is Cytochrome P450 3A4 (Homo sapiens) (UniProt P08684). Kind of assay: qHTS Assay for Inhibitors and Substrates of Cytochrome P450 3A4 (AID 884; active means well fitted curve in the direction sought with a large enough effect; an effect the other way counts as inactive or inconclusive; further: potency means the concentration at half of the fitted maximal effect; nearly all actives have a fitted effect of over 50% in size). The conditions noted are these: recombinant CYP3A4, Luciferin-PPXE luminescence; series mostly up to 57.1 µM. The procedure, abridged:
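Luminescent readout of luciferin produced by CYP3A4 (20 nM) dealkylation of Luciferin-PPXE, 25 uM (its KM). NADPH-driven reaction ran 60 min at RT after 10 min compound preincubation; data scaled to 57 uM ketoconazole as 100% inhibition.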

For assay [13] the target is unchanged. Put plainly: qHTS Assay for Activators of Cytochrome P450 3A4 (AID 885; active means well fitted curve in the direction sought with a large enough effect; an effect the other way counts as inactive or inconclusive; further: nearly all actives have a fitted effect of over 65% in size). As to conditions: recombinant CYP3A4, Luciferin-PPXE luminescence, 60 min; series mostly up to 57.1 µM. The procedure, abridged:
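Luminescent readout of luciferin formed from 25 uM Luciferin-PPXE (KM level) by 20 nM CYP3A4 in 200 mM KPO4, with 60 min NADPH-driven reaction at room temperature after 10 min compound exposure. Ketoconazole (57 uM) defined 100% inhibition.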

For assay [14], the target named is Cytochrome P450 2D6 (Homo sapiens) (UniProt P10635). Kind of assay: qHTS Assay for Inhibitors and Substrates of Cytochrome P450 2D6 (AID 891; active means well fitted curve in the direction sought with a large enough effect; an effect the other way counts as inactive or inconclusive; further: potency means the concentration at half of the fitted maximal effect; nearly all actives have a fitted effect of over 60% in size). As to conditions: recombinant CYP2D6, luciferin-ME EGE luminescence; series mostly up to 57.1 µM. The procedure, abridged: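 Luminescent read-out of luciferin formed by 5 nM human CYP2D6 demethylating 30 uM Luciferin-ME EGE (Km level) over 60 min at room temperature after NADPH regeneration addition. Data normalized to full inhibition by 1.43 uM quinidine.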
Cytochrome P450 2D6 (Homo sapiens), sequence (P10635 whole entry, looked up): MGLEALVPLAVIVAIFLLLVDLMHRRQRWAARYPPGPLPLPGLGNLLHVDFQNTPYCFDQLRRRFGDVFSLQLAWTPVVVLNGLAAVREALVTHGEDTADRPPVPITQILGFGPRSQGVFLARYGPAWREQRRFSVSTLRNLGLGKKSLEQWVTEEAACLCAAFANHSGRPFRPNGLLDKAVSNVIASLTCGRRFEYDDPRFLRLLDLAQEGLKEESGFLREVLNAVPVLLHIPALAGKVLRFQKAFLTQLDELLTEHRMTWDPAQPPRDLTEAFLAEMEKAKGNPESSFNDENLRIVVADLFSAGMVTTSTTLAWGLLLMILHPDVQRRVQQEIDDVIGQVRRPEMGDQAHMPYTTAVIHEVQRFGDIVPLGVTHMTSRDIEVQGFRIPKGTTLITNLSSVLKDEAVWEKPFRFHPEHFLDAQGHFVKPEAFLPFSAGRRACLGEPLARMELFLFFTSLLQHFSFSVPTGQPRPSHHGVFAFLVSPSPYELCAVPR

The target of assay [15] is 3',5'-cyclic-AMP phosphodiesterase 4B (Homo sapiens) (UniProt Q07343). Kind of assay: qHTS Assay for Inhibitors of PDE-IV (AID 607; active means well fitted activation curve with a large enough effect in the main read-out, with a control signal flat, not every such curve was filed as active; further: % of control where 0% means no effect). As to conditions: HEK293 ACTOne CNG channel cells, membrane potential fluorescence; series mostly up to 22.9 µM. The procedure, abridged: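 Cell-based read-out of cAMP via a modified cyclic nucleotide-gated channel and membrane potential dye (535/590 nm) in HEK293 cells expressing PDE4 endogenously. Compounds tested up to 22.9 uM final; 100 uM RO 20-1724 reference.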
3',5'-cyclic-AMP phosphodiesterase 4B (Homo sapiens), sequence (Q07343 whole entry, looked up): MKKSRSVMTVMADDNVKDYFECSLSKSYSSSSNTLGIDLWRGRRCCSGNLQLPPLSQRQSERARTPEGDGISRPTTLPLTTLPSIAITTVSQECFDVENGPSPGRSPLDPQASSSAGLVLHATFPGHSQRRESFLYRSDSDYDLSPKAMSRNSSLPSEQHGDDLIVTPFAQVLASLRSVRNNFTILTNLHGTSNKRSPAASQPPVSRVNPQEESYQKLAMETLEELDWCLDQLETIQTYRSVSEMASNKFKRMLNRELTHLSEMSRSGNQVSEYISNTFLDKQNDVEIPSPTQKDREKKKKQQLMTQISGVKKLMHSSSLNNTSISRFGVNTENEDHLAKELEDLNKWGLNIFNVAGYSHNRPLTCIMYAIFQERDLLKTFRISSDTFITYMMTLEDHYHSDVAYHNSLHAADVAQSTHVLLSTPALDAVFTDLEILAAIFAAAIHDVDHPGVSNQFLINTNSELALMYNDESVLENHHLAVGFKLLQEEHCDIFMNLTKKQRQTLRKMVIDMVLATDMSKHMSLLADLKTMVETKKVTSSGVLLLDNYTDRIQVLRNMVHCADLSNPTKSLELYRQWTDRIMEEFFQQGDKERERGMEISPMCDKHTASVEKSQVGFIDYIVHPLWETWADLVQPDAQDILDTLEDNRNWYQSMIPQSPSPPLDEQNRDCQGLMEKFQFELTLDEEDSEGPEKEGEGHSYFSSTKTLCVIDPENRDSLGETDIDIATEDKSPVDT

Assay [16] can be described thus: qHTS Assay for Identification of Small Molecule Agonists for Hypoxia Response Element Signaling Pathway (AID 914; active means well fitted activation curve with a large enough effect in the signal ratio, with a control signal flat, not every such curve was filed as active; the % refers to the signal ratio; further: % of control where 0% means no effect). As to conditions: ME-180 (cervical carcinoma) HRE-bla reporter, beta-lactamase ratio, CoCl2, 17 h; activation: stronger effect = higher value. The procedure, abridged: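 A beta-lactamase reporter under hypoxia response element control in ME-180 cells served as the system. Compound titrations plus EC50 CoCl2 ran 17 h at 37 degrees Celsius; AC50 values were fitted from %Activity.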

[17] abbreviates: measured here: cell count channel max response.
Where [18] appears, read: measured here: lipid channel max response.

Lysosomal acid glucosylceramidase (Homo sapiens), sequence (P04062 whole entry, looked up): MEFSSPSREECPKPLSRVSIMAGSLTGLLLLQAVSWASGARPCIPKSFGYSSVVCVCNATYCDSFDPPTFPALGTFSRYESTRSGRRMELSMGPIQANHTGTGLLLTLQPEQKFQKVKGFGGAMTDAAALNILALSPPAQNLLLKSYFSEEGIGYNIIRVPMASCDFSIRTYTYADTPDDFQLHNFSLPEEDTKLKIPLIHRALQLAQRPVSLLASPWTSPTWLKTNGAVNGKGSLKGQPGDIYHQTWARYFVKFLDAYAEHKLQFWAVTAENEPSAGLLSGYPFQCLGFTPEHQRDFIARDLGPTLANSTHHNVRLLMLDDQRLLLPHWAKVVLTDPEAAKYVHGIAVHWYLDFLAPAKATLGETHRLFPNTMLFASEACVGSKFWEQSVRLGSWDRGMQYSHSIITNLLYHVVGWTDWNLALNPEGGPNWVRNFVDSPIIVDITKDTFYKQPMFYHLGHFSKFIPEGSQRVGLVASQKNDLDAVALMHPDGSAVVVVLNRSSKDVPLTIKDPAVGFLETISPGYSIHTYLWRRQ
Cytochrome P450 3A4 (Homo sapiens), sequence (P08684 whole entry, looked up): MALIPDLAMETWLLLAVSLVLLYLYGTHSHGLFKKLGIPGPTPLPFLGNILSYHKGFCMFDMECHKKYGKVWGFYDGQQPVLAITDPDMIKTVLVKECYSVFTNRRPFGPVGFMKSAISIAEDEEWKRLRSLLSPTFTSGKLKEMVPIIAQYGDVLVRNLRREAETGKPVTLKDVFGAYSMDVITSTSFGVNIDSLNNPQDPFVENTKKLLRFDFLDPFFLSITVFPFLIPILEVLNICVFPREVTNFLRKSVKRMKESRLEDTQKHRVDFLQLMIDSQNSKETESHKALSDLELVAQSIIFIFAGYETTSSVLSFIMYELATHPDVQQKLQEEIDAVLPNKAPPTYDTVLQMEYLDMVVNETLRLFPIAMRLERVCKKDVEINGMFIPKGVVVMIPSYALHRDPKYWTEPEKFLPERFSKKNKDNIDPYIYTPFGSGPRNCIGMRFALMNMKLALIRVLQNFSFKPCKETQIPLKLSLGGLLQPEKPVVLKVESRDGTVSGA
Glucocorticoid receptor (Homo sapiens), sequence (P04150 whole entry, looked up, the tested form may be a part): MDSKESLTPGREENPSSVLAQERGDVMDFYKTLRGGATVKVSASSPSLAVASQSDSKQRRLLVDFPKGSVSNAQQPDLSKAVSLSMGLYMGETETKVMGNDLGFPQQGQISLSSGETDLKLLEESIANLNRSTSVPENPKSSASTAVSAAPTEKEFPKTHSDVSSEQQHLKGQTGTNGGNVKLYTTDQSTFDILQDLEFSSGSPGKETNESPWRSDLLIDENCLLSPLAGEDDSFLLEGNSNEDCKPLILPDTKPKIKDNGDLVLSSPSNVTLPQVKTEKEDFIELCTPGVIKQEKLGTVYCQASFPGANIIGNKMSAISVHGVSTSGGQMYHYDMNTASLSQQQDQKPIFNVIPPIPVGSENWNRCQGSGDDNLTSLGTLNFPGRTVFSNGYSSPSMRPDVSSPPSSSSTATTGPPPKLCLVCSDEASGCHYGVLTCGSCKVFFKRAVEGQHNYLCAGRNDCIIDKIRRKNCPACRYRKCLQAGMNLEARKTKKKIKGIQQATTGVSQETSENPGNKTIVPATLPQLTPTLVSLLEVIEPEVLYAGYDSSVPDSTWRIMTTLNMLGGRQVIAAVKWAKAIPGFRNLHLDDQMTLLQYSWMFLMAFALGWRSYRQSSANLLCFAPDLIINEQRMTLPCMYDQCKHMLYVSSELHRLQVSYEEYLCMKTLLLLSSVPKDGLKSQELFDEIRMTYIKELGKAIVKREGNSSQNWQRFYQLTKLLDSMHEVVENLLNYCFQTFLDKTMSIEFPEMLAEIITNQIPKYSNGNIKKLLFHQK
Cytochrome P450 1A2 (Homo sapiens), sequence (P05177 whole entry, looked up): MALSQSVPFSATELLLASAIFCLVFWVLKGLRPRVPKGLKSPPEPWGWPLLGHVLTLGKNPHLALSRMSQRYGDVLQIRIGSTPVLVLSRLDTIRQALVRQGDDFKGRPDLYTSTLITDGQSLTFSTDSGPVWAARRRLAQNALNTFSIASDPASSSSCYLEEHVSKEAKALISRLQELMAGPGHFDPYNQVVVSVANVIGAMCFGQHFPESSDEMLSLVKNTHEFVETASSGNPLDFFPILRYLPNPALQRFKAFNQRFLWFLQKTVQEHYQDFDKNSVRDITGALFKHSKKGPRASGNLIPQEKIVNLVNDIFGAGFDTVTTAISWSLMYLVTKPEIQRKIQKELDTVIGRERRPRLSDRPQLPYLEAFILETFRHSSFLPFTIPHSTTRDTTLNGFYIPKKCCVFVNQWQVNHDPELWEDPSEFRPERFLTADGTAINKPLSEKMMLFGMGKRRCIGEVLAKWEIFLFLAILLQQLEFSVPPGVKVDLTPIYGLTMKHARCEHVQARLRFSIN

Turning to `c1ccc2c(N3CCNCC3)nc(-c3ccoc3)nc2c1`, the Potency in assay [1] was > 11.4 µM (inactive); in assay [5] it was > 46 µM (inactive); in assay [6] it was > 46 µM (inactive). The activity change, negative = inhibition in assay [2] was 0.826% (inactive); in assay [3], -11.1% (inactive); in assay [10], 8.78% (inactive). Further, in assay [4], the activity, negative = inhibition was 28% (inactive). The Potency result in assay [7] and in [8] was “inactive” in each case. In addition, the molecule was classed as inactive in assay [9]. Moreover, the max response in [10] (setting [17]) worked out at 9.44%; in assay [10] (setting [18]), 17.6%.
With `c1ccc(Nc2ncnc3ccc(-c4ccc5c(c4)OCO5)cc23)cc1`, the Potency was > 11.4 µM (inactive) in assay [1]; 0.251 µM (active) in [11]; > 46 µM (inactive) in assay [5]; > 46 µM (inactive) in assay [6]; 2.51 µM (active) in assay [12]; 0.126 µM (active) in assay [14]. Besides, the activity, negative = inhibition in [4] is 8.5% (inactive). In addition, the Potency result in assay [7], in assay [13] and in [8] was “inactive” in each case. Moreover, the result in assay [9] was inactive. Further, the activity change, negative = inhibition in assay [10] was 5.31% (inactive). Further, the max response in [10] (setting [17]) was -12.2%; in assay [10] (setting [18]), -7.25%.
In the case of `O=c1c(-c2cc(F)cc(F)c2)nc2cnc(Oc3ccccc3)nc2n1C[C@H]1CCCO1`, the Potency was > 11.4 µM (inactive) in assay [1], > 9.22 µM (inactive) in [5] and > 46 µM (inactive) in assay [6]. Also, the activity change, negative = inhibition in assay [2] is -12.8% (inactive); in assay [3], -1.84% (inactive); in [10] it was -6.47% (inactive). Further, in [4], the activity, negative = inhibition was -1.6% (inactive). The Potency entry in assay [7], in [15] and in assay [13] was “inactive” throughout. For the same molecule, the activation in [16] is 3.51% (inactive). Also, the max response in assay [10] (setting [17]) came to 13.2%; in assay [10] (setting [18]), 10.1%.
